Holding throughout (details): mRNA level, 48 h; actives raise or lower the signal
Read-out in test [1]: Peroxisomal acyl-coenzyme A oxidase 1 (ACOX1) gene, ACOX1 (gene 51)
Put plainly: LTEA_HepaRG_ACOX1: Life Technologies and Expression Analysis (LTEA) Assay for Peroxisomal acyl-coenzyme A oxidase 1 (ACOX1) gene using HepaRG (AID 2283467). The method in brief:
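Measured by qRT-PCR against three housekeeping genes: ACOX1 transcript change in human HepaRG cells after 48 h dosing. Concentrations ran up to 100 uM in half-log steps. Curves were fitted bidirectionally relative to 0.5% DMSO.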

Read-out in test [2]: Alkaline Phosphatase, Placental (ALPP) gene, ALPP (gene 250)
Put plainly: LTEA_HepaRG_ALPP: Life Technologies and Expression Analysis (LTEA) Assay for Alkaline Phosphatase, Placental (ALPP) gene using HepaRG (AID 2283468).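 On AC50: differentiated human HepaRG liver cells in serum-free induction medium.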 The method in brief: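 qRT-PCR readout of ALPP mRNA (Fluidigm TaqMan), normalized to ACTB/GAPDH/POLR2A, after 48 h chemical exposure of HepaRG cells; 8-point half-log series, top 100 uM, 0.5% DMSO vehicle. Bidirectional curve fit versus DMSO baseline.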

Read-out in test [3]: Bcl-2 (BAD) gene, BAD (gene 572)
Put plainly: LTEA_HepaRG_BAD: Life Technologies and Expression Analysis (LTEA) Assay for Bcl-2 (BAD) gene using HepaRG (AID 2283469). The procedure, abridged:
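BAD transcript change, measured by qRT-PCR against three housekeeping genes and fitted in both directions relative to 0.5% DMSO, after 48 h chemical treatment of human HepaRG liver cells at concentrations up to 100 uM.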

Read-out in test [4]: Bcl-2 (BAX) gene, BAX (gene 581)
Put plainly: LTEA_HepaRG_BAX: Life Technologies and Expression Analysis (LTEA) Assay for Bcl-2 (BAX) gene using HepaRG (AID 2283470). The procedure, abridged: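 HepaRG (human liver), 48 h exposure, duplicate wells. 8-pt curve, half-log from 100 uM, 0.5% DMSO. BAX transcript by TaqMan qRT-PCR; ACTB/GAPDH/POLR2A normalization; gain or loss vs DMSO baseline.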

Read-out in test [5]: adenosine kinase (ADK) gene, ADK (gene 132)
Put plainly: LTEA_HepaRG_ADK: Life Technologies and Expression Analysis (LTEA) Assay for adenosine kinase (ADK) gene using HepaRG (AID 2283471). The method in brief: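 Read-out is ADK transcript level measured by qRT-PCR and normalised to three housekeeping genes. Cells are human HepaRG, dosed for 48 h at up to 100 uM in 0.5% DMSO. Gain or loss of signal is fitted against DMSO controls.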

Read-out in test [6]: Alpha-fetoprotein (AFP) gene, AFP (gene 174)
Put plainly: LTEA_HepaRG_AFP: Life Technologies and Expression Analysis (LTEA) Assay for Alpha-fetoprotein (AFP) gene using HepaRG (AID 2283472). The procedure, abridged:
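HepaRG, single lot; 48 h post-plating -> serum-free induction medium; cpd 8-pt, 100 uM top, half-log, 0.5% DMSO, duplicate, 48 h. RNA -> qRT-PCR AFP, norm ACTB/GAPDH/POLR2A. Bidirectional fit vs DMSO.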

Read-out in a further test: BCL2L11 (gene 10018)
Put plainly: LTEA_HepaRG_BCL2L11: Life Technologies and Expression Analysis (LTEA) Assay for Bcl-2 (BCL2L11) gene using HepaRG (AID 2283473). The method in brief:
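HepaRG, 48 h exposure, 8-pt half-log series from 100 uM in 0.5% DMSO, duplicates; qRT-PCR (Fluidigm TaqMan) for BCL2L11, housekeeping-normalized; bidirectional curve fit relative to DMSO baseline.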

Read-out in test [7]: Apolipoprotein A-V (APOA5) gene, APOA5 (gene 116519)
The test is described as follows: LTEA_HepaRG_APOA5: Life Technologies and Expression Analysis (LTEA) Assay for Apolipoprotein A-V (APOA5) gene using HepaRG (AID 2283474). The procedure, abridged:
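HepaRG, 48 h chemical exposure in serum-free induction medium, 8-pt half-log series (top 100 uM), 0.5% DMSO vehicle, duplicates. Readout: APOA5 mRNA by qRT-PCR, housekeeping-normalized; bidirectional fit vs DMSO baseline.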

Read-out in test [8]: Apoptosis regulator Bcl-2 (Homo sapiens) (UniProt P10415)
The test is described as follows: LTEA_HepaRG_BCL2: Life Technologies and Expression Analysis (LTEA) Assay for Bcl-2 gene using HepaRG (AID 2283475). The method in brief:
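HepaRG, plated 48 h then switched to serum-free induction medium; dosed 48 h, 8 conc. (max 100 uM, half-log steps), duplicate, 0.5% DMSO. Lysis in RLT, RNA isolated, TaqMan qRT-PCR for BCL2; ACTB/GAPDH/POLR2A normalisation; bidirectional fit vs DMSO.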

Read-out in test [9]: Bcl-2 (BID) gene, BID (gene 637)
Put plainly: LTEA_HepaRG_BID: Life Technologies and Expression Analysis (LTEA) Assay for Bcl-2 (BID) gene using HepaRG (AID 2283476). The procedure, abridged: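 Transcript levels of BID, measured by qRT-PCR and normalized to three housekeeping genes, were fitted bidirectionally against DMSO controls. Cells were HepaRG, dosed 48 h at up to 100 uM.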

Read-out in a further test: Caspase-3 (Homo sapiens) (UniProt P42574)
Put plainly: LTEA_HepaRG_CASP3: Life Technologies and Expression Analysis (LTEA) Assay for cysteine-aspartic acid protease (CASP3) using HepaRG (AID 2283477). The procedure, abridged:
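HepaRG, 48 h exposure, 8 conc. (top 100 uM, half-log steps, duplicate), 0.5% DMSO vehicle; qRT-PCR of CASP3 transcript, housekeeping-normalised (ACTB/GAPDH/POLR2A); bidirectional curve fit vs DMSO baseline.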

Read-out in test [10]: Cytochrome P450 (CYP24A1), CYP24A1 (gene 1591)
Put plainly: LTEA_HepaRG_CYP24A1: Life Technologies and Expression Analysis (LTEA) Assay for Cytochrome P450 (CYP24A1) using HepaRG (AID 2283478). The procedure, abridged:
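qRT-PCR read-out: CYP24A1 transcript levels normalized to three housekeeping genes, bidirectional curve fits against 0.5% DMSO baseline. Human HepaRG cells treated 48 h with chemicals at eight concentrations from 100 uM in half-log steps.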

Read-out in test [11]: cysteine-aspartic acid protease (CASP8), CASP8 (gene 841)
The test is described as follows: LTEA_HepaRG_CASP8: Life Technologies and Expression Analysis (LTEA) Assay for cysteine-aspartic acid protease (CASP8) using HepaRG (AID 2283480). The method in brief:
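HepaRG, 48 h exposure, duplicate wells; 8 conc, half-log from 100 uM, 0.5% DMSO. Serum-free induction medium. CASP8 mRNA by TaqMan qRT-PCR, norm. ACTB/GAPDH/POLR2A; gain/loss fitted vs DMSO.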

Read-out in test [12]: Cytochrome P450 (CYP2B6), CYP2B6 (gene 1555)
The test is described as follows: LTEA_HepaRG_CYP2B6: Life Technologies and Expression Analysis (LTEA) Assay for Cytochrome P450 (CYP2B6) using HepaRG (AID 2283481). The method in brief: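 Read-out is CYP2B6 mRNA by TaqMan qRT-PCR, normalized to three housekeeping genes and fitted bidirectionally against 0.5% DMSO baseline. Human HepaRG cells received test chemicals for 48 h, top concentration 100 uM, half-log dilutions.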

Read-out in test [13]: Cytochrome P450 2C19 (Homo sapiens) (UniProt P33261)
The test is described as follows: LTEA_HepaRG_CYP2C19: Life Technologies and Expression Analysis (LTEA) Assay for CYP2C19 using HepaRG (AID 2283482). The procedure, abridged: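 HepaRG, 48 h chemical exposure, 8-pt half-log series from 100 uM in 0.5% DMSO, duplicates. Readout: CYP2C19 mRNA by TaqMan qRT-PCR, housekeeping-normalized. Bidirectional fit vs DMSO baseline; phenobarbital 1mM as induction control.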

Read-out in a further test: CYP2C8 (gene 1558)
Put plainly: LTEA_HepaRG_CYP2C8: Life Technologies and Expression Analysis (LTEA) Assay for CYP2C8 using HepaRG (AID 2283483). The method in brief: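 CYP2C8 mRNA induction or loss, by qRT-PCR normalized to ACTB/GAPDH/POLR2A, is read in HepaRG cells after 48 h treatment. Concentrations run from 100 uM down in half-log dilutions, with 0.5% DMSO as vehicle and baseline.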

Read-out in a further test: CYP2C9 (gene 1559)
The test is described as follows: LTEA_HepaRG_CYP2C9: Life Technologies and Expression Analysis (LTEA) Assay for CYP2C9 using HepaRG (AID 2283484). The procedure, abridged: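 Cells plated 48 h, switched to serum-free induction medium, then treated in duplicate for 48 h at eight concentrations (max 100 uM, 0.5% DMSO). RNA then analysed by qRT-PCR for CYP2C9; curves fitted in both directions relative to DMSO.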

Read-out in another test: CYP2E1 (gene 1571)
Put plainly: LTEA_HepaRG_CYP2E1: Life Technologies and Expression Analysis (LTEA) Assay for CYP2E1 using HepaRG (AID 2283485). The method in brief: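 Human liver line HepaRG, plated 48 h, then serum-free induction medium + chemical x 48 h; 8-pt CRC from 100 uM, half-log, 0.5% DMSO, n=2. Readout: CYP2E1 mRNA qRT-PCR vs ACTB/GAPDH/POLR2A; bidirectional fit vs DMSO.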

Read-out in a further test: CYP4A11 (gene 1579)
Put plainly: LTEA_HepaRG_CYP4A11: Life Technologies and Expression Analysis (LTEA) Assay for CYP4A11 using HepaRG (AID 2283486). The procedure, abridged: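 CYP4A11 transcript levels were quantified by TaqMan qRT-PCR after HepaRG human liver cells were treated for 48 hours with test chemicals (top 100 uM, half-log dilutions, 0.5% DMSO). Gain or loss of signal was fitted relative to DMSO.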

Read-out in test [14]: Cytochrome P450 (CYP1A2), CYP1A2 (gene 1544)
The test is described as follows: LTEA_HepaRG_CYP1A2: Life Technologies and Expression Analysis (LTEA) Assay for Cytochrome P450 (CYP1A2) using HepaRG (AID 2283479). The method in brief: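 HepaRG, 48 h exposure, top 100 uM, half-log 8-pt, 0.5% DMSO vehicle, duplicates. Readout: TaqMan qRT-PCR of CYP1A2 mRNA, housekeeping-normalized (ACTB/GAPDH/POLR2A). Gain/loss fit relative to DMSO baseline.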

This note sets out measurements from PubChem BioAssay (EPA / NIEHS).

The source made the active and inactive calls. How the source made its calls: active means hit-call score of the fitted dose curve at least 0.9, where 1 is the maximum; inactive means score below 0.9.

Chain of Cytochrome P450 2C19 (Homo sapiens) (P33261 whole entry, looked up): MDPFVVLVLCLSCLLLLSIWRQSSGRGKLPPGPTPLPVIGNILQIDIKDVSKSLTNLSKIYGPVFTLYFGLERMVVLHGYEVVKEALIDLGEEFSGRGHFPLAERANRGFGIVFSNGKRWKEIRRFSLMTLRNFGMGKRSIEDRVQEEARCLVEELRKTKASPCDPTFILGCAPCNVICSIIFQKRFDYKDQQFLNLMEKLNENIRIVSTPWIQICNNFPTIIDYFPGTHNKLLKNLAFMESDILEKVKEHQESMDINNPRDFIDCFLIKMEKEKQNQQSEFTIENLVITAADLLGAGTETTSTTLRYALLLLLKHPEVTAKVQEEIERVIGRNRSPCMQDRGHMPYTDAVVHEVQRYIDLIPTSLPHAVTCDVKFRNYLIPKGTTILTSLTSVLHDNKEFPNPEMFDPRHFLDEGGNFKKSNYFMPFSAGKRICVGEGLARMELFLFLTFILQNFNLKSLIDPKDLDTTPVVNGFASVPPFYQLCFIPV
Chain of Apoptosis regulator Bcl-2 (Homo sapiens) (P10415 whole entry, looked up): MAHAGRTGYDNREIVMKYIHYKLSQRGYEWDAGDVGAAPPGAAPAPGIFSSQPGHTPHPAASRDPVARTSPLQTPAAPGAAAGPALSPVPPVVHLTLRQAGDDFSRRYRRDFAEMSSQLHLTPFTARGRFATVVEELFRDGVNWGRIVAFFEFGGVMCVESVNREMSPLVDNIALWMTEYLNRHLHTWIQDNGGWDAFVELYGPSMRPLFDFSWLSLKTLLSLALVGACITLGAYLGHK
Chain of Caspase-3 (Homo sapiens) (P42574 whole entry, looked up): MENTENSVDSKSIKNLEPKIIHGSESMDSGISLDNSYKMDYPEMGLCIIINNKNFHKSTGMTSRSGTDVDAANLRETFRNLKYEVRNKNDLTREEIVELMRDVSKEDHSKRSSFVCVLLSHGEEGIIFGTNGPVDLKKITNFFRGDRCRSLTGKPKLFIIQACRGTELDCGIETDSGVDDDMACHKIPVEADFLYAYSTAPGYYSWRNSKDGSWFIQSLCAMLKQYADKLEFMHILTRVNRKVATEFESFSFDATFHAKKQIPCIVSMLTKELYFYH

On to `CC(=O)OCC(COC(C)=O)OC(C)=O`, for which the outcome in test [1], in test [2], in test [3], in test [4], in [5] and in test [6] was inactive. Also, the result (in the test with BCL2L11 (gene 10018); in test [7]; in test [8]; in [9]; with Caspase-3 (Homo sapiens); in test [10]) was inactive. The result (in [11]; in test [12]; in test [13]; with CYP2C8 (gene 1558); with CYP2C9 (gene 1559); with CYP2E1 (gene 1571)) was inactive. In the test with CYP4A11 (gene 1579), the outcome was inactive.
Regarding `O=C(O)CN(CC(=O)O)CC(=O)O`, the molecule was classed as inactive (in test [1]; in [2]; in [3]; in test [5]; in test [6]; in the test with BCL2L11 (gene 10018)). The molecule was classed as inactive (in [7]; in test [8]; in test [9]; with Caspase-3 (Homo sapiens); in test [10]; in [11]). In addition, the outcome (in test [12]; in test [13]; with CYP2C8 (gene 1558); with CYP2C9 (gene 1559); with CYP2E1 (gene 1571); in the test with CYP4A11 (gene 1579)) was inactive. Also, in test [14], the AC50 was 45.8 µM (active).
For the molecule `COC(=O)[C@H]1[C@H]2C[C@@H]3c4[nH]c5cc(OC)ccc5c4CCN3C[C@H]2C[C@@H](OC(=O)c2cc(OC)c(OC)c(OC)c2)[C@@H]1OC`, the AC50 in test [1] was 42.2 µM (active); in test [2] it was 25.9 µM (active); in test [6] it was 60.8 µM (active); in [7], 55.6 µM (active); in test [8], 42.2 µM (active); in test [14], 9.74 µM (active). Besides, the AC50 in test [12] was 61.7 µM (active); in test [13], 63.4 µM (active); with CYP2C8 (gene 1558), 63.5 µM (active); in the test with CYP2C9 (gene 1559), 60.9 µM (active); with CYP2E1 (gene 1571), 49.3 µM (active); in the test with CYP4A11 (gene 1579), 48.8 µM (active). Moreover, the molecule was called inactive (in test [3]; in test [5]; with BCL2L11 (gene 10018); in [9]; in the test with Caspase-3 (Homo sapiens); in test [10]). Besides, the result in test [11] was inactive.
